Among the data in PubChem BioAssay (NCATS) are Potency values, retold here.

Inconclusive results are not listed. Unmarked numbers belong to inactive results. Calls of active or inactive are those of the source. The call rests on the fitted dose curve; in most records, active means well fitted inhibition curve with a large enough effect; inconclusive means small, poorly fitted or top-dose-only effect; inactive means flat fitted curve, though single readings scatter.

Holding throughout (experiment): qHTS profiling for inhibitors of Plasmodium falciparum proliferation (AID 504749); further: nearly all actives have a fitted effect of over 60% in size
Common to all, as to settings: P. falciparum in erythrocytes, SYBR Green DNA, 72 h; series mostly up to 28.7 µM
(In general: Quantitative high-throughput screening tests each substance at several concentrations.)

One test deals with CP185. The procedure, abridged:
(§1)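 Parasite proliferation within erythrocytes, 72 h exposure. Endpoint: SYBR Green I fluorescence after overnight lysis at room temperature. Controls: 0.29 uM artemisinin, DMSO.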

The subject of the next test is CP191. The procedure, abridged: as §1
For the next test, the system named is CP192. The essentials:
as §1

A further test has as its system CP194. The essentials: as §1
The next test deals with CP201. The procedure, abridged: as §1
Another test concerns CP211. The procedure, abridged:
as §1

A further test concerns CP215. The essentials: as §1
The next test concerns CP217. The procedure, abridged: as §1
In a further test the test system is CP237. The essentials:
as §1

The subject of the next test is CP203. The essentials:
as §1
Potency means the concentration at half of the fitted maximal effect.

With `CCC1(CC)C(=O)C=CNC1=O`, the Potency entry in the test on CP185, with CP191, in the test on CP192, in the test with CP194, in the test on CP201 and in the test on CP211 was “inactive” each time. The Potency result in the test with CP215, with CP217 and in the test with CP237 was “inactive” each time.
Consider `CC(C)NC(C)C`, for which the Potency entry with CP185, in the test on CP191, in the test with CP192, with CP194, with CP201 and with CP211 was “inactive” throughout. In addition, the Potency result in the test on CP215, in the test on CP217 and in the test with CP237 was “inactive” throughout.
Turning to `O=C(N/N=C/c1ccc([N+](=O)[O-])o1)c1cc([N+](=O)[O-])cc([N+](=O)[O-])c1O`, the values for the Potency in the test on CP185, with CP191 and in the test with CP217 were 0.0631 µM (active), 0.178 µM (active) and 0.0028 µM (active), respectively.
With `COC1CC(=C(c2cccs2)c2cccs2)C[N+](C)(C)C1` (stereo not drawn), the Potency in the test with CP185 is 6.31 µM (active); with CP191, 5.01 µM (active); in the test with CP217, 6.31 µM (active); in the test on CP237 it was 11.2 µM (active).
For the molecule `CCCCCCC(=O)CCCCCC/C=C/C[C@@H](O)[C@H](O)[C@@](N)(CO)C(=O)O`, the Potency result in the test on CP185, with CP191, in the test with CP192, in the test with CP194, with CP201 and in the test on CP211 was “inactive” each time. The Potency entry in the test on CP215, in the test on CP217 and with CP237 was “inactive” each time.
Consider `C[C@]12CC[C@@H]3c4ccc(OC(=O)N(CCCl)CCCl)cc4CC[C@H]3[C@@H]1CC[C@@H]2O`, for which the Potency entry in the test with CP185, with CP191, with CP192, in the test on CP194, in the test with CP201 and in the test with CP211 was “inactive” each time. Further, the Potency entry in the test on CP215, in the test with CP217 and with CP237 was “inactive” each time.
Take `Clc1ccc2c(c1)C(c1ccccc1)=NCc1nncn1-2`: the Potency result in the test on CP185, in the test on CP191, in the test on CP192, in the test with CP194, in the test with CP201 and in the test with CP211 was “inactive” each time. In addition, the Potency result in the test on CP215, in the test with CP217 and with CP237 was “inactive” each time.
In the case of `O=C1Nc2ccc(Cl)cc2C(c2ccccc2Cl)=NC1O` (stereo not drawn), the Potency entry in the test with CP185, in the test on CP191, with CP192, in the test with CP194, with CP201 and in the test on CP211 was “inactive” each time. For the same molecule, the Potency result in the test with CP217 and with CP237 was “inactive” in each case.
For `CC(C)=CC1C(C(=O)OCN2C(=O)C3=C(CCCC3)C2=O)C1(C)C` (stereo not drawn), the Potency result in the test with CP185, in the test on CP191, in the test with CP192, in the test on CP194, in the test with CP201 and in the test on CP211 was “inactive” throughout. The Potency result in the test with CP215, in the test on CP217 and in the test on CP237 was “inactive” throughout.
On to `COc1ccc2c(c1OC)C(=O)O[C@H]2[C@@H]1c2cc3c(cc2CCN1C)OCO3`, for which the Potency entry with CP192, in the test with CP194, with CP201, in the test on CP211 and in the test on CP215 was “inactive” each time.
For the molecule `O=C1c2ccccc2C(=O)c2ccccc21`, the Potency entry in the test on CP185, in the test with CP192, in the test with CP194, with CP201, with CP211 and in the test on CP215 was “inactive” throughout. The Potency result in the test on CP217 and with CP237 was “inactive” throughout.
On to `Nc1ccc([As](=O)(O)O)cc1`, for which the Potency result with CP185, in the test with CP191, in the test with CP192, in the test on CP194, in the test on CP201 and in the test on CP211 was “inactive” in each case. Further, the Potency result in the test on CP215, with CP217 and with CP237 was “inactive” in each case.
On to `CC(C)(C)NCC(O)c1ccccc1Cl` (stereo not drawn), for which the Potency result in the test with CP191, in the test with CP192, in the test with CP201 and in the test on CP211 was “inactive” in each case. For the same molecule, the Potency with CP237 was 8.91 µM (active).
Regarding `CC(C)c1cccc(C(C)C)c1O`, the Potency result in the test on CP185, with CP191, in the test on CP192, with CP194, in the test on CP201 and with CP215 was “inactive” in each case. Also, the Potency result in the test on CP217 and in the test on CP237 was “inactive” each time.
Turning to `CCCC(C)(COC(N)=O)COC(N)=O`, the Potency result with CP185, in the test with CP191, in the test on CP192, in the test on CP194, with CP201 and in the test on CP211 was “inactive” in each case. Further, the Potency entry in the test with CP217 and in the test on CP237 was “inactive” throughout.
Consider `C=CCN1C[C@H](C)N([C@H](c2ccc(C(=O)N(CC)CC)cc2)c2cccc(OC)c2)C[C@H]1C`, for which the Potency result with CP192, with CP194, in the test with CP201, in the test on CP211 and in the test on CP215 was “inactive” in each case. For the same molecule, the Potency in the test on CP237 is 12.6 µM (active).
Take `Clc1ccc(C(c2ccc(Cl)cc2)C(Cl)(Cl)Cl)cc1`: the Potency entry in the test on CP185, in the test on CP192, in the test on CP201, in the test on CP211 and in the test on CP217 was “inactive” in each case.
Regarding `COC(=O)C(c1ccccc1)C1CCCCN1` (stereo not drawn), the Potency entry with CP185, in the test with CP191, with CP192, with CP201, with CP203 and with CP211 was “inactive” each time. The Potency entry with CP215 and in the test on CP217 was “inactive” each time. Moreover, in the test on CP237, the Potency is 12.6 µM (active).
With `CN1C(=O)NC(=O)C(C)(C2=CCCCC2)C1=O` (stereo not drawn), the Potency entry in the test on CP185, with CP191, with CP192, with CP194, with CP201 and in the test with CP211 was “inactive” throughout. Besides, the Potency entry with CP215, in the test on CP217 and in the test with CP237 was “inactive” each time.
`C[C@](O)(CS(=O)(=O)c1ccc(F)cc1)C(=O)Nc1ccc(C#N)c(C(F)(F)F)c1`: the Potency entry in the test with CP185, in the test with CP191, in the test with CP192, with CP194, with CP201 and with CP211 was “inactive” throughout. The Potency entry in the test with CP215, in the test with CP217 and with CP237 was “inactive” throughout.
As to `CC(C)(C)NCC(O)c1cc(Cl)c(N)c(C(F)(F)F)c1` (stereo not drawn), the Potency in the test with CP185 is 10 µM (active); with CP191, 4.47 µM (active); in the test with CP217, 11.2 µM (active); with CP237, 7.08 µM (active). The Potency entry in the test on CP192 and with CP201 was “inactive” throughout.
On to `COP(=S)(OC)SCN1C(=O)c2ccccc2C1=O`, for which the Potency entry with CP185, in the test on CP191, in the test with CP192, with CP194, with CP201 and in the test with CP211 was “inactive” in each case. The Potency result in the test on CP215, in the test on CP217 and in the test on CP237 was “inactive” in each case.
On to `O=C1c2ccccc2C(=O)C1C(=O)C(c1ccccc1)c1ccccc1`, for which the Potency result in the test with CP185, in the test with CP191, in the test with CP192, in the test with CP194, in the test with CP203 and in the test on CP211 was “inactive” in each case. Also, the Potency entry in the test on CP215, in the test on CP217 and in the test on CP237 was “inactive” each time.
With `Nc1ccccc1C(=O)O`, the Potency result with CP185, with CP191, in the test on CP192, with CP194, in the test on CP201 and in the test on CP211 was “inactive” each time. For the same molecule, the Potency entry with CP215, in the test with CP217 and in the test with CP237 was “inactive” in each case.
On to `Oc1ccc(Cl)cc1`, for which the Potency entry in the test on CP185, in the test on CP191, in the test with CP192, in the test on CP194, with CP201 and in the test with CP211 was “inactive” each time. Also, the Potency result in the test with CP215, in the test on CP217 and in the test with CP237 was “inactive” each time.
Take `CCOP(=S)(OCC)Oc1ccc2c(C)c(Cl)c(=O)oc2c1`: in the test on CP192, the Potency result was “inactive”.
With `COc1ccc2c(c1)C13CCCC[C@@H]1C(C2)N(C)CC3` (stereo partly drawn), the Potency entry in the test with CP191, in the test on CP192, in the test with CP201, in the test on CP211, with CP215 and in the test with CP217 was “inactive” throughout. Also, the Potency entry in the test with CP237 was “inactive”.
For `O=C(Nc1ccc(Br)cc1)c1cc(Br)cc(Br)c1O`, the Potency entry in the test on CP185, in the test with CP191, in the test with CP192, in the test on CP194, in the test on CP201 and with CP211 was “inactive” each time. In addition, the Potency result in the test with CP215, in the test with CP217 and with CP237 was “inactive” in each case.
Consider `NC(=O)c1cc([N+](=O)[O-])cc([N+](=O)[O-])c1`, for which the Potency entry with CP192, in the test with CP194, in the test with CP201, with CP203 and with CP215 was “inactive” each time.
`NC(=O)CS(=O)C(c1ccccc1)c1ccccc1` (stereo not drawn): the Potency result in the test on CP185, in the test with CP191, in the test with CP192, with CP194, in the test on CP201 and with CP211 was “inactive” each time. In addition, the Potency result with CP215, with CP217 and in the test on CP237 was “inactive” each time.
Take `CNC(C)(C)Cc1ccccc1`: the Potency result in the test on CP185, with CP191, in the test with CP194, in the test with CP201, with CP211 and with CP215 was “inactive” in each case. For the same molecule, the Potency entry in the test with CP217 is “inactive”.
As for `CN1CCC(O)(c2ccc(F)cc2)C(C(=O)c2ccc(F)cc2)C1` (stereo not drawn), the Potency result with CP185, in the test on CP191, in the test with CP192, in the test with CP194, in the test on CP201 and in the test on CP211 was “inactive” each time. Also, the Potency result in the test with CP215, with CP217 and in the test with CP237 was “inactive” each time.
On to `NNc1ccccc1`, for which the Potency result with CP185, in the test on CP191, with CP192, in the test on CP194, in the test with CP201 and in the test on CP211 was “inactive” in each case. In addition, the Potency result in the test on CP215, with CP217 and in the test on CP237 was “inactive” throughout.
